Results taken from the OligoGym collection.
Further: reference of the scale not given here.

The sequences below were run against EFCAB6 (assay: pooled miR-30 sensor sort-seq; sequence = guide strand). Details: shRNA.
In the case of TAAATGTTCACTTAACAGCTGA, the sensor-assay potency score (higher = more potent) is reported as -0.275.
TTGACTGGCATCTCGTTCCAGA showed a sensor-assay potency score (higher = more potent) of -0.455.
Sequence TTGAATATACTCTACACGGTGA has a sensor-assay potency score (higher = more potent) of 0.203.
With TTCTTAGACAAGTCTGACCATC the sensor-assay potency score (higher = more potent) was -0.457.
In the case of TTTCATAACAGTCTTAATGTTT, the sensor-assay potency score (higher = more potent) is reported as -0.893.
Sequence TAAGAGAACATCCACATTCTTC has a sensor-assay potency score (higher = more potent) of -0.398.
In the case of TTAGACAAGTCTGACCATCTGT, the sensor-assay potency score (higher = more potent) is reported as 0.537.

The sequences below were run against EFCAB7 in the same assay as above. Details: shRNA.
With TTCTCGATCATTAGCTTCCATT the sensor-assay potency score (higher = more potent) was -1.27.
TATATTTTCATAGCCATCCATT showed a sensor-assay potency score (higher = more potent) of -0.796.
For TAGTCTTGAGACATTGCTCGTT, the sensor-assay potency score (higher = more potent) was 0.405.
Sequence TTCTCTATTTCGTAGTTCGGTA has a sensor-assay potency score (higher = more potent) of -1.01.
Sequence TTGATCTTTAGAAATAATGTTT has a sensor-assay potency score (higher = more potent) of -0.858.
With TTGTTTTCAATAACTGACGTTA the sensor-assay potency score (higher = more potent) was -0.29.
TACAATAATATATCCATTCTTG showed a sensor-assay potency score (higher = more potent) of -0.277.
TTCGGTAAAACACACAAGCTGT gave a sensor-assay potency score (higher = more potent) of -0.242.
TAATTTACAAAACTTGATGTAG was tested, and the sensor-assay potency score (higher = more potent) was -0.142.
TTTACTGTCAACCTCTAGTTTT was tested, and the sensor-assay potency score (higher = more potent) was -1.12.
Work on TTCATCTCTATATACAAGTTGG yielded a sensor-assay potency score (higher = more potent) of -0.725.
TTTGTATCAAAATTCTCTCTGC gave a sensor-assay potency score (higher = more potent) of 0.129.

The sequences below were run against EFNB2 in the same assay as above. Details: shRNA.
With TATAATATTCATACTGGCCAAC the sensor-assay potency score (higher = more potent) was -1.28.
For AATTCTTGAAACTTGATGGTGA, the sensor-assay potency score (higher = more potent) was 0.644.
TATCTGTGGGTATAGTACCAGT gave a sensor-assay potency score (higher = more potent) of -1.11.
TTTTCCTTCTTAATAGTGCATC was tested, and the sensor-assay potency score (higher = more potent) was -0.818.
For TTGCACACCTTAACTAGCCCGA, the sensor-assay potency score (higher = more potent) was -0.379.
With TTAATAGTGCATCTGTCTGCTT the sensor-assay potency score (higher = more potent) was -0.0531.
Work on TTAGCATAGAACCAAAACGTAG yielded a sensor-assay potency score (higher = more potent) of -1.59.
TTTATCAACCATATAAACTTTA showed a sensor-assay potency score (higher = more potent) of -0.264.
For TTCTGCACAGTCTTCCAGCTTC, the sensor-assay potency score (higher = more potent) was -0.41.
Work on ATAGGCTCTAAAACTATCGATT yielded a sensor-assay potency score (higher = more potent) of -0.56.
With TTTTCTTCCTGCACATCGCTAT the sensor-assay potency score (higher = more potent) was 0.000564.
Work on TAATAGTGCATCTGTCTGCTTG yielded a sensor-assay potency score (higher = more potent) of 0.293.
TTGTCGAACTTCTTCCATTTGT showed a sensor-assay potency score (higher = more potent) of -0.423.
Sequence TTGATCCAGCAGAACTTGCATC has a sensor-assay potency score (higher = more potent) of -0.768.
In the case of TTGTTGTCGAACTTCTTCCATT, the sensor-assay potency score (higher = more potent) is reported as -1.15.
Work on TAGAGGATCATAATTTCTGTGA yielded a sensor-assay potency score (higher = more potent) of -0.365.
TTAGACTTTATAAAAAACCAAC gave a sensor-assay potency score (higher = more potent) of -1.36.
TATAATGTAATAATCTTTGTTC was tested, and the sensor-assay potency score (higher = more potent) was 0.426.
TTGCTCTATGTACACAATCTGG gave a sensor-assay potency score (higher = more potent) of -1.18.
With TAGTGCATCTGTCTGCTTGGTC the sensor-assay potency score (higher = more potent) was 0.00867.
TTTATACAAAACATCTTGCTTA showed a sensor-assay potency score (higher = more potent) of 0.624.
